# ± gives the standard deviation.
# T1: HaloTag-ATRX ADD domain (163-292)
# T1 chain: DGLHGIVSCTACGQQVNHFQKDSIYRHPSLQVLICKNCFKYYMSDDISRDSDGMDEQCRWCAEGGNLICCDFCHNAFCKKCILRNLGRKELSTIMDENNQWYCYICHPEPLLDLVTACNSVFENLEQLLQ
# Legend:
# Experiment in all cases: peptide microarray binding signal (635 nm), min-max normalized on array (fraction of array maximum); higher = stronger binding
# Settings in all cases: peptide region: H3 112-124
# [1] = target: T1, HaloTag-ATRX ADD domain (163-292)
# Method in brief: (§1)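 For each library, binding signal was taken as the triplicate-spot mean intensity and then min-max scaled. Spots of histone 13-mer peptide–cellulose conjugates on nitrocellulose, printed in triplicate with a Cy3 tracer, were probed for 1 h at 4°C with either biotin-labelled HaloTag reader fusions (10 nM to 1 μM) and streptavidin-Alexa Fluor 647 or rabbit histone antibodies (1:10,000 to 1:2,000) and anti-rabbit Alexa 647. Readout at 635 nm came from an Axon GenePix 4000B.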
# [2] = target: HaloTag-ING2 PHD (mouse Ing2 200-280)
# Method in brief: as §1
# [3] = target: anti-H3K4me3 antibody ab8580
# Method in brief: as §1
# [4] = target: anti-H3K9me3 antibody ab8898
# Method in brief: as §1
# [5] = peptide modifications: H3K115me2 H3K122me3, binder concentration: 1:2,000 dilution
# [6] = peptide modifications: H3K115me2 H3K122me3, binder concentration: 1:10,000 dilution
# [7] = peptide modifications: H3K115me2 H3K122me2, binder concentration: 1:2,000 dilution
# [8] = peptide modifications: H3K115me2 H3K122me2, binder concentration: 1:10,000 dilution
# [9] = peptide modifications: H3K115me3 H3R116me2s, binder concentration: 1:2,000 dilution
# [10] = peptide modifications: H3K115me3 H3R116me2s, binder concentration: 1:10,000 dilution
# [11] = peptide modifications: H3K115me3 H3K122me1, binder concentration: 1:2,000 dilution
# [12] = peptide modifications: H3K115me3 H3K122me1, binder concentration: 1:10,000 dilution
# [13] = peptide modifications: H3K115me2 H3R116me2s, binder concentration: 1:2,000 dilution
# [14] = peptide modifications: H3K115me2 H3R116me2s, binder concentration: 1:10,000 dilution
# [15] = peptide modifications: H3K115me2, binder concentration: 1:2,000 dilution
# [16] = peptide modifications: H3K115me2, binder concentration: 1:10,000 dilution
# [17] = peptide modifications: H3K115me2 H3R116me1, binder concentration: 1:2,000 dilution
# [18] = peptide modifications: H3K115me2 H3R116me1, binder concentration: 1:10,000 dilution
# [19] = peptide modifications: H3K115me3 H3K122ac, binder concentration: 1:2,000 dilution
# [20] = peptide modifications: H3K115me3 H3K122ac, binder concentration: 1:10,000 dilution
# [21] = peptide modifications: H3K115me1 H3R116me2a, binder concentration: 1:2,000 dilution
# [22] = peptide modifications: H3K115me1 H3R116me2a, binder concentration: 1:10,000 dilution
# [23] = peptide modifications: H3K115me3 H3R116me2a, binder concentration: 1:2,000 dilution
# [24] = peptide modifications: H3K115me3 H3R116me2a, binder concentration: 1:10,000 dilution
binder,measurement,setting,value
IHAKRVTIMPKDI [H3 112-124 I H A Kme2 R V T I M P Kme3 D I],peptide microarray binding signal,"[1]; peptide modifications: H3K115me2 H3K122me3, binder concentration: 50 nM",0.00401 ± 7.2e-05
same,peptide microarray binding signal,"[1]; peptide modifications: H3K115me2 H3K122me3, binder concentration: 500 nM",0.0105 ± 0.00042
same,peptide microarray binding signal,"[2]; peptide modifications: H3K115me2 H3K122me3, binder concentration: 10 nM",0.0258 ± 0.0013
same,peptide microarray binding signal,"[2]; peptide modifications: H3K115me2 H3K122me3, binder concentration: 100 nM",0.0359 ± 0.0052
same,peptide microarray binding signal,[3]; [5],0.00289 ± 0.00018
same,peptide microarray binding signal,[3]; [6],0.00274 ± 0.00017
same,peptide microarray binding signal,[4]; [5],0.0105 ± 0.0013
same,peptide microarray binding signal,[4]; [6],0.00536 ± 0.00056
IHAKRVTIMPKDI [H3 112-124 I H A Kme2 R V T I M P Kme2 D I],peptide microarray binding signal,"[1]; peptide modifications: H3K115me2 H3K122me2, binder concentration: 50 nM",0.003981 ± 1.6e-05
same,peptide microarray binding signal,"[1]; peptide modifications: H3K115me2 H3K122me2, binder concentration: 500 nM",0.00729 ± 0.00043
same,peptide microarray binding signal,"[2]; peptide modifications: H3K115me2 H3K122me2, binder concentration: 10 nM",0.0277 ± 0.0045
same,peptide microarray binding signal,"[2]; peptide modifications: H3K115me2 H3K122me2, binder concentration: 100 nM",0.0324 ± 0.0023
same,peptide microarray binding signal,[3]; [7],0.00387 ± 0.0014
same,peptide microarray binding signal,[3]; [8],0.00382 ± 0.00021
same,peptide microarray binding signal,[4]; [7],0.0021 ± 6.7e-05
same,peptide microarray binding signal,[4]; [8],0.002076 ± 1.9e-05
IHAKRVTIMPKDI [H3 112-124 I H A Kme3 Rme2s V T I M P K D I],peptide microarray binding signal,"[1]; peptide modifications: H3K115me3 H3R116me2s, binder concentration: 50 nM",0.00351 ± 6.2e-05
same,peptide microarray binding signal,"[1]; peptide modifications: H3K115me3 H3R116me2s, binder concentration: 500 nM",0.00576 ± 0.00044
same,peptide microarray binding signal,"[2]; peptide modifications: H3K115me3 H3R116me2s, binder concentration: 10 nM",0.0107 ± 0.00099
same,peptide microarray binding signal,"[2]; peptide modifications: H3K115me3 H3R116me2s, binder concentration: 100 nM",0.0126 ± 0.0027
same,peptide microarray binding signal,[3]; [9],0.00608 ± 0.0018
same,peptide microarray binding signal,[3]; [10],0.0069 ± 0.00085
same,peptide microarray binding signal,[4]; [9],0.0055 ± 0.00076
same,peptide microarray binding signal,[4]; [10],0.00386 ± 0.00058
IHAKRVTIMPKDI [H3 112-124 I H A Kme3 R V T I M P Kme D I],peptide microarray binding signal,"[1]; peptide modifications: H3K115me3 H3K122me1, binder concentration: 50 nM",0.006489 ± 2.2e-05
same,peptide microarray binding signal,"[1]; peptide modifications: H3K115me3 H3K122me1, binder concentration: 500 nM",0.0138 ± 0.00023
same,peptide microarray binding signal,"[2]; peptide modifications: H3K115me3 H3K122me1, binder concentration: 10 nM",0.0505 ± 0.0051
same,peptide microarray binding signal,"[2]; peptide modifications: H3K115me3 H3K122me1, binder concentration: 100 nM",0.0785 ± 0.0067
same,peptide microarray binding signal,[3]; [11],0.0317 ± 0.0091
same,peptide microarray binding signal,[3]; [12],0.0326 ± 0.0097
same,peptide microarray binding signal,[4]; [11],0.0313 ± 0.0018
same,peptide microarray binding signal,[4]; [12],0.0119 ± 0.00075
IHAKRVTIMPKDI [H3 112-124 I H A Kme2 Rme2s V T I M P K D I],peptide microarray binding signal,"[1]; peptide modifications: H3K115me2 H3R116me2s, binder concentration: 50 nM",0.006426 ± 2.2e-05
same,peptide microarray binding signal,"[1]; peptide modifications: H3K115me2 H3R116me2s, binder concentration: 500 nM",0.00905 ± 0.00055
same,peptide microarray binding signal,"[2]; peptide modifications: H3K115me2 H3R116me2s, binder concentration: 10 nM",0.0113 ± 0.0004
same,peptide microarray binding signal,"[2]; peptide modifications: H3K115me2 H3R116me2s, binder concentration: 100 nM",0.0135 ± 0.00076
same,peptide microarray binding signal,[3]; [13],0.00383 ± 0.0002
same,peptide microarray binding signal,[3]; [14],0.00462 ± 0.00022
same,peptide microarray binding signal,[4]; [13],0.00335 ± 0.00032
same,peptide microarray binding signal,[4]; [14],0.00236 ± 3.7e-05
IHAKRVTIMPKDI [H3 112-124 I H A Kme2 R V T I M P K D I],peptide microarray binding signal,"[1]; peptide modifications: H3K115me2, binder concentration: 50 nM",0.0058 ± 7e-05
same,peptide microarray binding signal,"[1]; peptide modifications: H3K115me2, binder concentration: 500 nM",0.012 ± 0.0003
same,peptide microarray binding signal,"[2]; peptide modifications: H3K115me2, binder concentration: 10 nM",0.0144 ± 0.00078
same,peptide microarray binding signal,"[2]; peptide modifications: H3K115me2, binder concentration: 100 nM",0.0293 ± 0.0017
same,peptide microarray binding signal,[3]; [15],0.00506 ± 0.00089
same,peptide microarray binding signal,[3]; [16],0.00588 ± 0.00054
same,peptide microarray binding signal,[4]; [15],0.00495 ± 0.00045
same,peptide microarray binding signal,[4]; [16],0.00479 ± 0.00031
IHAKRVTIMPKDI [H3 112-124 I H A Kme2 Rme V T I M P K D I],peptide microarray binding signal,"[1]; peptide modifications: H3K115me2 H3R116me1, binder concentration: 50 nM",0.00978 ± 0.00067
same,peptide microarray binding signal,"[1]; peptide modifications: H3K115me2 H3R116me1, binder concentration: 500 nM",0.0323 ± 0.001
same,peptide microarray binding signal,"[2]; peptide modifications: H3K115me2 H3R116me1, binder concentration: 10 nM",0.0352 ± 0.017
same,peptide microarray binding signal,"[2]; peptide modifications: H3K115me2 H3R116me1, binder concentration: 100 nM",0.0291 ± 0.0025
same,peptide microarray binding signal,[3]; [17],0.0244 ± 0.00081
same,peptide microarray binding signal,[3]; [18],0.0144 ± 0.0052
same,peptide microarray binding signal,[4]; [17],0.00761 ± 0.0024
same,peptide microarray binding signal,[4]; [18],0.0104 ± 0.00061
IHAKRVTIMPKDI [H3 112-124 I H A Kme3 R V T I M P Kac D I],peptide microarray binding signal,"[1]; peptide modifications: H3K115me3 H3K122ac, binder concentration: 50 nM",0.00408 ± 6.9e-05
same,peptide microarray binding signal,"[1]; peptide modifications: H3K115me3 H3K122ac, binder concentration: 500 nM",0.00905 ± 0.0013
same,peptide microarray binding signal,"[2]; peptide modifications: H3K115me3 H3K122ac, binder concentration: 10 nM",0.0419 ± 0.0077
same,peptide microarray binding signal,"[2]; peptide modifications: H3K115me3 H3K122ac, binder concentration: 100 nM",0.0725 ± 0.024
same,peptide microarray binding signal,[3]; [19],0.0222 ± 0.0067
same,peptide microarray binding signal,[3]; [20],0.0228 ± 0.0068
same,peptide microarray binding signal,[4]; [19],0.0259 ± 0.0045
same,peptide microarray binding signal,[4]; [20],0.0117 ± 0.0018
IHAKRVTIMPKDI [H3 112-124 I H A Kme Rme2a V T I M P K D I],peptide microarray binding signal,"[1]; peptide modifications: H3K115me1 H3R116me2a, binder concentration: 50 nM",0.005172 ± 3.7e-05
same,peptide microarray binding signal,"[1]; peptide modifications: H3K115me1 H3R116me2a, binder concentration: 500 nM",0.0151 ± 0.00091
same,peptide microarray binding signal,"[2]; peptide modifications: H3K115me1 H3R116me2a, binder concentration: 10 nM",0.0102 ± 0.00057
same,peptide microarray binding signal,"[2]; peptide modifications: H3K115me1 H3R116me2a, binder concentration: 100 nM",0.0244 ± 0.0083
same,peptide microarray binding signal,[3]; [21],0.00434 ± 0.00096
same,peptide microarray binding signal,[3]; [22],0.00297 ± 8.7e-05
same,peptide microarray binding signal,[4]; [21],0.0064 ± 0.00053
same,peptide microarray binding signal,[4]; [22],0.00317 ± 0.00013
IHAKRVTIMPKDI [H3 112-124 I H A Kme3 Rme2a V T I M P K D I],peptide microarray binding signal,"[1]; peptide modifications: H3K115me3 H3R116me2a, binder concentration: 50 nM",0.00345 ± 4.9e-05
same,peptide microarray binding signal,"[1]; peptide modifications: H3K115me3 H3R116me2a, binder concentration: 500 nM",0.00524 ± 0.00015
same,peptide microarray binding signal,"[2]; peptide modifications: H3K115me3 H3R116me2a, binder concentration: 10 nM",0.0172 ± 0.00022
same,peptide microarray binding signal,"[2]; peptide modifications: H3K115me3 H3R116me2a, binder concentration: 100 nM",0.0232 ± 0.0011
same,peptide microarray binding signal,[3]; [23],0.00885 ± 0.0017
same,peptide microarray binding signal,[3]; [24],0.00451 ± 0.00052
same,peptide microarray binding signal,[4]; [23],0.00763 ± 0.0013
same,peptide microarray binding signal,[4]; [24],0.00467 ± 0.00017
